An excerpt weighted towards active compounds, which were near 3.5% of everything screened.
MITF inh: MITF inhibitors, primary screen, biochemical, AlphaScreen, human | 650,000 tested, 0.91% active | AID 1259374, 2018 | Microphthalmia-associated transcription factor (Homo sapiens), O75030 | inhibition, % at 2.6 µM | AlphaScreen MITF homodimerization, bead proximity signal; in the data active = inhibition above about 50%;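 note: 0% = vehicle wells with protein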
TEAD-YAP inh: TEAD-YAP interaction inhibition, primary screen, TEAD-YAP interaction inhibitor project, luminescence, HEK-TIYL cells. AID 1259422, 2018. 640,000 tested, 1.4% active. TEAD-Gal4/YAP UAS-luciferase luminescence. inhibition, % at 9.12 µM; in the data active = inhibition above about 32%;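 note: 0% = median of test compound wells and 100% = reference inhibitor wells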
FBW7 activator: FBW7 E3 ligase activators, primary screen, biochemical, AlphaScreen, human; F-box/WD repeat-containing protein 7 (Homo sapiens), Q969H0; normalized activity (activation), % at 26.1 µM; AlphaScreen FBW7–phospho-cyclin E peptide binding, activator screen; 650,000 tested, 0.13% active; in the data active = normalized activity above about 1.9%;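 note: purified mutant Fbw7 with reduced substrate affinity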
Target sequence (Q969H0 whole entry, looked up): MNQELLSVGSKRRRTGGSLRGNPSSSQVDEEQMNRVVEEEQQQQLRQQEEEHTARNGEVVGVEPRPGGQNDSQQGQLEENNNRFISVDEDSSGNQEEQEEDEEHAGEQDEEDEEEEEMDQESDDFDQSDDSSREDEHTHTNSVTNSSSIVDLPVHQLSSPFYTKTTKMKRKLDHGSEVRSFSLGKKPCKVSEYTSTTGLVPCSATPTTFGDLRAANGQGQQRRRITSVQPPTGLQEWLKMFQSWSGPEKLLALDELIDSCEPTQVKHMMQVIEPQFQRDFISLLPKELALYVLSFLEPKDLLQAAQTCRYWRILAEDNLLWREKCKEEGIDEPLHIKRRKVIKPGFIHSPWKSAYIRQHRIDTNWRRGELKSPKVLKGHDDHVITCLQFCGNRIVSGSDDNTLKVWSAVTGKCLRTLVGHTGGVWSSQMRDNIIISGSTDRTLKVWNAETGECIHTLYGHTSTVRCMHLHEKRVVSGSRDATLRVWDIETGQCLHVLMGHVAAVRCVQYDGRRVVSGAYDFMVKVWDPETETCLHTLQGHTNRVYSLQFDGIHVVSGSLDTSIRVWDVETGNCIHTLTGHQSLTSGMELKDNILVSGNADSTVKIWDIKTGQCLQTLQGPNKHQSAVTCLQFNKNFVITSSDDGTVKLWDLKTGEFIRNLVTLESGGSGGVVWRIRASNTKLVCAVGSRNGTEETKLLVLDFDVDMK
GPR151 activ: activators of human GPR151, primary screen, cell-based, PathHunter beta-arrestin, luminescence; G-protein coupled receptor 151 (Homo sapiens), Q8TDV0; PathHunter beta-arrestin GPR151 cells; activation, % at 11.2 µM; 650,000 tested, 1% active; AID 1508602, 2020; in the data active = activation above about 4.9%;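 note: 0% = median of compound wells and 100% = cells with positive control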
MITF confirm: MITF inhibitors, retest of hits, confirmation, biochemical, AlphaScreen, triplicate | 4,700 tested, 16% active | AlphaScreen MITF homodimerization, biotin/His-MITF beads | AID 1259372, 2018 | inhibition, % at 2.6 µM | shares compounds with MITF inh;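 active = inhibition above a cutoff derived from the DMSO control wells, cut at about 28% in these data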;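 note: 0% = MITF dimer wells with DMSO only; inhibitors lower the bead chemiluminescence by keeping MITF from dimerizing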
AS interf ctr: AlphaScreen optical interference compounds, counter-screen for MITF inhibitor project, biochemical, triplicate; 4,700 tested, 7.6% active; shares compounds with MITF inh; LysRS AlphaScreen counterscreen, signal interference; inhibition, % at 2.6 µM;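 active = inhibition above a cutoff derived from the DMSO control wells, cut at about 30% in these data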
Active calls of the source: *; / = not tested or not shown.

SMILES | MITF inh | TEAD-YAP inh | FBW7 activator | GPR151 activ | MITF confirm | AS interf ctr
NS(=O)(=O)c1ccc(CCN2CCS(=O)(=O)CC2)cc1 | 7.3 | -2.2 | 0.3 | -0.6 | / | /
COCCNc1c(-c2ccccc2)nc2ccc(C)cn12 | 4.5 | -23.6 | 0.1 | -1.2 | / | /
O=C(CN1C(=O)/C(=C\c2cccs2)SC1=S)Nc1ccccc1[N+](=O)[O-] | -8.8 | 11.4 | 0.1 | 3.1 | / | /
Cc1ccc(/C=N/NC(=O)CNC(=O)c2cccc(F)c2)o1 | 14.2 | 3.3 | 0.1 | -0.9 | / | /
C=CCOc1c(Cl)cc(CNn2nnnc2N)cc1OC | 17.2 | -1.4 | 0.0 | 4.4 | / | /
CC(=O)C/C(C)=N/NC(=O)COc1ccccc1 | 0.3 | -6.3 | -0.1 | -0.4 | / | /
COC(=O)C1=CN(CC23CC4CC(CC(C4)C2)C3)C=C(C(=O)OC)C1c1ccc(F)cc1 | 65.3* | -2.8 | 0.3 | 0.1 | -2.4 | -1.8
Cc1ccc(C(=O)N/N=C/c2c3ccccc3cc3ccccc23)cn1 | 1.7 | 2.7 | 0.3 | 2.0 | / | /
Cc1ncc(CO)c(/C=N/NC(N)=S)c1O | 104.7* | 0.2 | -0.4 | 0.3 | 5.8 | 26.9
CCOc1ccc(C2c3c(-c4ccccc4O)n[nH]c3C(=O)N2CCCO)cc1OCC (centres undefined) | 9.5 | -1.0 | -0.1 | 0.9 | / | /
O=C(CNC1CCCCC1)NC(c1ccccc1)c1ccccc1 | 51.9* | -0.6 | -0.1 | 0.7 | 12.1 | 8.6
C=CCc1cc(OC)ccc1OCCCNCCOC | 61.9* | 1.2 | 0.0 | 0.4 | -1.3 | 7.0
CC(=O)c1ccc(-c2ccc(/C=C(\C#N)C(N)=S)o2)cc1 | -11.9 | -0.3 | -0.1 | 0.3 | / | /
COCc1cc(C)nc(SCCN(C)C)c1C#N | 51.2* | -4.1 | -0.1 | 0.0 | 11.4 | 8.4
COC(=O)c1cc(NC(=O)CCS(=O)(=O)c2ccc(OC)cc2)cc(C(=O)OC)c1 | 4.9 | 3.7 | 0.0 | 0.9 | / | /
CC12CCC(C(=O)Nc3ccc(Cl)c(Cl)c3)(CC1=O)C2(C)C (centres undefined) | 1.7 | 8.5 | 0.1 | 1.6 | / | /
CSc1ccc(CN2CCN(S(=O)(=O)c3ccc4ccccc4c3)CC2)cc1 | 1.1 | 0.9 | 0.0 | 0.8 | / | /
Cc1nn(C(=O)c2nn(C)cc2I)c(C)c1Cl | 54.4* | 0.1 | 1.5 | 1.8 | 2.0 | -0.9
CC(C)(C)n1nnnc1C(c1cccs1)N1CCN(Cc2ccc3c(c2)OCO3)CC1 (centres undefined) | 78.5* | 3.9 | 0.4 | -0.8 | 14.6 | 17.4
O=c1c2ccccc2nc(-c2ccc(F)cc2)n1NCc1c(F)cccc1Cl | 16.8 | -11.2 | 0.2 | 1.0 | / | /
COCCN1C(=O)CC(CC(=O)NCCCn2cccn2)(c2ccccc2C)C1=O (centres undefined) | 4.6 | 1.7 | 0.3 | 0.0 | / | /
CCN1CCN(C(=O)C(c2ccccc2)c2ccccc2)CC1 | -4.4 | 2.0 | 0.0 | -1.8 | / | /
N#Cc1cccc(NC(=O)CSc2nncs2)c1 | 52.7* | -14.2 | -0.1 | -0.6 | 5.6 | 11.0
Cc1cc(C(C)(C)C)ccc1OCCCN1CCN(C)CC1 | 63.2* | -4.3 | 0.0 | 1.1 | 16.2 | 3.2
COc1ccccc1C(=O)NC(=S)NC(C)c1ccccc1 (centres undefined) | 2.1 | -8.6 | -0.2 | 3.1 | / | /
SMILES | MITF inh | TEAD-YAP inh | FBW7 activator | GPR151 activ | MITF confirm | AS interf ctr
O=C(CCC(=O)c1ccc(Cl)cc1)OCc1ccc([N+](=O)[O-])cc1 | -3.5 | 1.9 | -0.1 | 0.9 | / | /
O=C(NNC(=S)NCc1ccco1)c1ccccn1 | 117.0* | 9.7 | -1.6 | -2.2 | 46.3* | 66.7*
CCN(CC)CCN(C)Cc1c(F)cccc1Cl | 56.5* | 5.0 | -0.1 | 0.8 | -4.7 | 0.4
COc1ccc2c(c1)N(C(N)=S)C(C)(C)C=C2C | 89.7* | 11.5 | -0.8 | 0.7 | 72.9* | 57.4*
O=C(NCCO)C(=O)NCC1(c2ccccc2)CCCC1 | -0.8 | 6.0 | 0.2 | 1.3 | / | /
CCn1c2ccccc2c2cc(CN3CCN(Cc4ccccc4C(F)(F)F)CC3)ccc21 | 70.0* | 4.5 | -0.1 | -1.7 | 14.5 | 17.4
O=[N+]([O-])c1ccc(N2CCN(Cc3cccnc3)CC2)cc1 | 58.6* | 2.5 | -0.1 | -0.5 | -0.4 | -1.6
Cc1ccc(C)c(NC(=O)c2ccc(=O)[nH]n2)c1 | 6.0 | -8.2 | -0.1 | -2.0 | / | /
Cc1cc(C(C)(C)C)ccc1OCCN1CCN(C)CC1 | 86.7* | 1.7 | -0.2 | 0.5 | 27.1 | 19.8
O=c1c2c3c(sc2nc2n1CCCCC2)CCC3 | 70.6* | -25.8 | 0.0 | 0.3 | -5.3 | 0.2
O=C(COc1ccc(Cl)cc1)Nc1ccc(Br)cn1 | 9.4 | -14.6 | 0.2 | 1.4 | / | /
CCN(CC)CCN(C)Cc1ccc(F)cc1F | 56.7* | 6.9 | 0.0 | 0.4 | -2.4 | -5.6
COC(=O)c1c(NC(=S)NCc2ccccn2)sc(C(=O)N(C)C)c1C | -3.7 | -13.1 | -0.4 | 0.1 | / | /
Cc1ccc(-c2nnn(CC(=O)c3ccc4c(c3)OCCO4)n2)cc1 | -10.6 | -3.6 | -0.1 | -0.7 | / | /
O=[N+]([O-])c1ccccc1CN1CCSCC1 | 38.4 | -0.2 | -0.1 | 0.3 | / | /
O=C(CNCC1CCCCC1)Nc1ccccc1N1CCOCC1 | 66.0* | -8.0 | 0.0 | -0.2 | 7.8 | 16.8
Cc1ccccc1CN1CCN(CC2CC=CCC2)CC1 (centres undefined) | 68.0* | -9.3 | 0.0 | -1.8 | -2.6 | 16.9
CC1CCC(N2CCN(Cc3cccnc3)CC2)CC1 (centres undefined) | 83.9* | 6.5 | -0.1 | 0.1 | -5.4 | 15.4
c1cncc(CN2CCN(Cc3cccnc3)CC2)c1 | 60.1* | 9.1 | 0.1 | -0.3 | 3.4 | -0.8
Fc1ccc(N2CCN(Cc3cccnc3)CC2)cc1 | 37.4 | 11.3 | 0.0 | 0.6 | / | /
Brc1ccc(CN2CCN(Cc3cccnc3)CC2)cc1 | 84.3* | -4.1 | 0.0 | 3.5 | 1.2 | 9.1
CNC(=O)c1ccccc1Nc1cc(Nc2cccnc2)ncc1C(F)(F)F | 5.4 | 13.6 | -0.1 | -1.0 | / | /
OC(CNCCN1CCOCC1)COC1CCCc2ccccc21 (centres undefined) | 72.8* | 7.2 | -0.1 | 0.3 | 13.3 | 15.1
O=C(NCc1ccc(Cl)cc1)c1sc(=S)n2c1[nH]c(=O)c1ccccc12 | -7.1 | -2.8 | -0.1 | 2.4 | / | /
O=C(c1cccc2ccccc12)N1CCN(Cc2cccc([N+](=O)[O-])c2)CC1 | 75.6* | 5.8 | -0.2 | -0.2 | 14.0 | 18.3

Source: PubChem BioAssay
